Assay results published in PubChem BioAssay.
The source made the active and inactive calls.

Experiment: plasmodial surface anion channel blockers, osmotic lysis – cell-based, P. falciparum Indochina, OD700, 1 h, primary screen (AID 1154)
Conditions: P. falciparum Indochina infected RBC osmotic lysis, higher = more signal, called active from +8 up or from −8 down

z-score, inactive:
CC1CC/C=C\[C@H]2OC34C=CCN(C(C)C)C(=O)[C@H]3N(C(C)CO)C(=O)[C@@H]4C2C(=O)O1 (some centres undefined) 1.07
O=C1NC(=O)C2C1C=CC(C(O)c1ccc(F)cc1)N2Nc1ccc(Cl)cc1Cl (centres undefined) 3.43
O=C(NCC(F)(F)F)[C@@H]1c2ccccc2C(=O)N(Cc2cc(C(F)(F)F)cc(C(F)(F)F)c2)[C@H]1c1ccc(CO)cc1 2.54
C=CCNC(=O)[C@H]1[C@@H]2C(=O)O[C@@H](c3ccccc3)[C@@H](c3ccccc3)N2[C@@H](c2ccc(O)cc2)[C@]12C(=O)N(C(=O)OCCOC)c1ccc(C#Cc3ccc(OC)cc3)cc12 2.57
COCCOC(=O)N1C(=O)[C@@]2(c3cc(C#CCNC(N)=O)ccc31)[C@H](C(N)=O)[C@H]1C(=O)O[C@H](c3ccccc3)[C@H](c3ccccc3)N1[C@@H]2c1ccc(O)cc1 1.65
COC(=O)[C@@]1(Cc2ccc(F)cc2)[C@H]2c3cc(C(=O)N(C)C)n(CCF)c3C[C@H]2CN1C(=O)c1ccccc1 2.02
COc1ccc(C(=O)Nc2cccc(CN3C(=O)[C@]4(O[C@H](CC(=O)N(CCO)Cc5ccccc5)[C@@H]([Si](C)(C)c5ccc(OC)cc5)[C@@H]4C)c4ccccc43)c2)cc1 4.41

z-score, active:
[N-]=[N+]=NCc1ccccc1C[C@]1(C(=O)N2CCCCC2)COC(c2ccc(OCCCO)cc2)=N1 29.2
CC(C)(C)OC(=O)CC[C@@]1(C(N)=O)N=C(c2ccc(OCCCO)cc2)O[C@@H]1c1ccccc1CN=[N+]=[N-] 23.4
